Assay [1] deals with HaCat. Briefly: Cytotoxic Profiling of Annotated Libraries Using Quantitative High-Throughput Screening (AID 1296008). For max response: % is set by controls: 0 for no effect and ±100 for the full control effect. Note: nearly all actives have a fitted effect of over 60% in size. Note: potency is the fitted concentration of half-maximal effect. The note with it: Five cell lines viability, CellTiter-Glo ATP luminescence, 48-72 h; max response: active compounds read low. An outline of the steps: (§1)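 Compounds were pin-transferred onto cells and incubated 48 or 72 hr at 37 degree Celsius, 95% humidity. CellTiter-Glo was added, plates sat 10 min at room temperature, then ATP-coupled luminescence was imaged as the viability read-out.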
(In general: In ATP-based viability assays light output follows the ATP content of the culture.)

The subject of another assay is KB-3-1. Described as above. The following applies: Five cell lines viability, CellTiter-Glo ATP luminescence, 48-72 h; max response: active compounds read low. In a few lines: as §1
For a further assay, the system named is C33A. Briefly: Primary qHTS to identify gynecologic anti-cancer compounds using libraries of approved drugs and bioactive compounds (AID 1345084). Note: nearly all actives have a fitted effect of over 55% in size. Note: potency is the fitted concentration of half-maximal effect. The following applies: Gynecologic cancer cell panel viability, ATPlite luminescence, 48 h; series mostly up to 57.5 µM. An outline of the steps:
(§2)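 Cell viability after 48 h drug treatment, ATPlite luminescence readout; five doses.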

Another assay relates to CAOV3. The description is as above. The note with it: Gynecologic cancer cell panel viability, ATPlite luminescence, 48 h; series mostly up to 57.5 µM. An outline of the steps: as §2
A further assay deals with HeLa. The assay is described as above. The note with it: Gynecologic cancer cell panel viability, ATPlite luminescence, 48 h; series mostly up to 57.5 µM. In a few lines:
as §2

Another assay has as its system JEG-3. The description is as above. The note with it: Gynecologic cancer cell panel viability, ATPlite luminescence, 48 h; series mostly up to 57.5 µM. In a few lines:
as §2

For a further assay, the system named is OV90. The description is as above. The following applies: Gynecologic cancer cell panel viability, ATPlite luminescence, 48 h; series mostly up to 57.5 µM. In a few lines: as §2
The next assay concerns PA-1. The assay is described as above. The note with it: Gynecologic cancer cell panel viability, ATPlite luminescence, 48 h; series mostly up to 57.5 µM. An outline of the steps:
as §2

Another assay concerns CASKI. The assay is described as above. The note with it: Gynecologic cancer cell panel viability, ATPlite luminescence, 48 h; series mostly up to 57.5 µM. An outline of the steps: as §2
The subject of the next assay is Es-2. The description is as above. The note with it: Gynecologic cancer cell panel viability, ATPlite luminescence, 48 h; series mostly up to 57.5 µM. In a few lines: as §2
The subject of the next assay is Hek293T. The assay is described as above. The note with it: Gynecologic cancer cell panel viability, ATPlite luminescence, 48 h, control line for the selectivity index; series mostly up to 57.5 µM. In a few lines: as §2
The test system of assay [2] is NIH3T3. Briefly: Cytotoxic Profiling of Annotated Libraries Using Quantitative High-Throughput Screening (AID 1296008). For max response: % is set by controls: 0 for no effect and ±100 for the full control effect. Note: nearly all actives have a fitted effect of over 60% in size. Note: potency is the fitted concentration of half-maximal effect. The following applies: Five cell lines viability, CellTiter-Glo ATP luminescence, 48-72 h; max response: active compounds read low. An outline of the steps: as §1
The test system of assay [3] is NIH3T3. Briefly: qHTS assay to identify novel small-molecules to repurpose for Merkel cell carcinoma treatment (AID 1296009). Note: nearly all actives have a fitted effect of over 60% in size. The following applies: MCC and control cell lines, CellTiter-Glo viability, 72 h; series mostly up to 44.8 µM. In a few lines:
(§3)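 Viability readout: ATP luminescence (CellTiter-Glo) after 72 hr drug exposure at 37 degree celsius. Dose-response format was 8 points for NPC and 11 points for MIPE; data normalized to in-plate controls.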
(In general: qHTS replaces the single test concentration by a dilution series.)

In assay [4] the test system is HACAT. The description is as above. The note with it: MCC and control cell lines, CellTiter-Glo viability, 72 h; at 44.8 µM (top of the series) unless noted. In a few lines:
as §3

Inconclusive results are not listed. Unmarked numbers belong to inactive results. Calls of active or inactive are those of the source. Calls come from the whole dose curve; as a rule, active = well fitted curve in the direction sought with a large enough effect; inconclusive = small, poorly fitted or top-dose-only effect, or another doubt; inactive = no such curve, though single readings can be large; an effect the other way counts as inactive or inconclusive. Where a SMILES comes first, the peptide text is derived from it. Bridges are numbered along the chain shown (N, C = ends). [ ]: non-standard residue; d: D form. The star is where a group is joined. X2 = CC[C@H](C)CCCCC(=O)*; Dab = NCC[C@H](N)C(=O)O

Regarding `O=C(Nc1nc2cc(C(F)(F)F)cc(NC3CC3)n2n1)c1cccnc1`, the Potency in the assay on HaCat [1] is 4.61 µM (active); in the assay on KB-3-1, 5.8 µM (active); in the assay on HeLa, 12.6 µM (active); in the assay with JEG-3, 10 µM (active); in the assay with PA-1, 7.08 µM (active). Moreover, the Potency result in the assay with C33A, in the assay with CAOV3 and with OV90 was “inactive” throughout.

Turning to `O=c1[nH]c2ccc(C#CCN3CCC(Cc4ccccc4)CC3)cc2[nH]1`, the values for the max response in the assay with HaCat [1] and with KB-3-1 were 0.764% and -17.6%, respectively. The Potency entry with C33A, with CAOV3, in the assay on CASKI, in the assay on Es-2, in the assay with HeLa and in the assay with Hek293T was “inactive” throughout. Moreover, the Potency result in the assay on JEG-3 and in the assay with OV90 was “inactive” in each case.

As for `CC[N+]1(C/C2=C/CCCCCC2)CCC(NC(=O)C2c3cc(Cl)ccc3Oc3ccc(Cl)cc32)CC1` (configuration not stated), in the assay on HaCat [1], the max response was -26%. In addition, the compound was called inactive with NIH3T3 [2]. In addition, the Potency entry with NIH3T3 [3], with C33A, in the assay on CAOV3, with CASKI, in the assay with Es-2 and in the assay on HeLa was “inactive” in each case. Further, the Potency result in the assay on Hek293T, in the assay with JEG-3, in the assay on OV90 and with PA-1 was “inactive” throughout.

As to `C=C1C(=O)OC2/C=C(\CO)CC/C=C(\C=O)C(OC)C(OC(=O)C(C)CC)C12` (configuration not stated), the max response with HaCat [1] was -18%. In addition, the outcome with KB-3-1 was inactive. The Potency result in the assay on C33A, in the assay with CAOV3, with CASKI, in the assay with Es-2, in the assay with HeLa and in the assay on Hek293T was “inactive” in each case. Moreover, the Potency entry in the assay on JEG-3, with OV90 and with PA-1 was “inactive” in each case.

For the compound `Nc1nc2c(c(N3CC[C@@H](N)C3)n1)CCCc1ccccc1-2`, the outcome in the assay with HaCat [1] and with HACAT [4] was inactive. For the same compound, the max response in the assay on NIH3T3 [2] was -2.56%. Moreover, the Potency result with C33A, with CASKI, with Es-2, in the assay on HeLa, in the assay with JEG-3 and with PA-1 was “inactive” each time.

Turning to `COc1ccc2[nH]c(=O)c3c(c2c1)OC(C)(C)C=C3`, the max response in the assay on HaCat [1] is -2%. The compound was called inactive in the assay on KB-3-1. In addition, the Potency entry with C33A, in the assay with CAOV3, in the assay on CASKI, in the assay with Es-2, in the assay on HeLa and with JEG-3 was “inactive” throughout. The Potency entry in the assay with OV90 and with PA-1 was “inactive” throughout.

Turning to `C#CCOc1ccc2c(c1)c(-c1ccc(C(C)C)cc1)nc(=O)n2C(C)C`, the call with HaCat [1] and in the assay with HACAT [4] was inactive. The max response in the assay on NIH3T3 [2] was -1.76%. In addition, the Potency result with C33A, in the assay with CAOV3, in the assay with CASKI, in the assay with Es-2, in the assay with HeLa and in the assay with Hek293T was “inactive” throughout. Also, the Potency entry in the assay with JEG-3 and in the assay with PA-1 was “inactive” in each case.

As for `CN(C)CCC(CSc1ccccc1)Nc1ccc(S(=O)(=O)NC(=O)c2ccc(N3CCN(Cc4ccccc4-c4ccc(Cl)cc4)CC3)cc2)cc1[N+](=O)[O-]` (configuration not stated), the Potency in the assay with HaCat [1] is 23.1 µM (active). The max response with NIH3T3 [2] is -12.9%. For the same compound, the Potency entry in the assay on C33A, with Es-2, with HeLa, in the assay with Hek293T, in the assay with JEG-3 and in the assay with PA-1 was “inactive” throughout.

As to `CS/C=C/C(=O)O[C@@H]1CCC2=CC(=O)C(=C(C)C)C[C@]2(C)[C@H]1C`, the figures for the max response in the assay on HaCat [1] and with NIH3T3 [2] were -6.05% and -13.9%, respectively. The Potency entry in the assay on CAOV3, in the assay on Es-2, in the assay with HeLa, in the assay on Hek293T, with JEG-3 and in the assay with OV90 was “inactive” each time. Further, the Potency result in the assay with PA-1 is “inactive”.

As to `CC(C)CCNC(=O)[C@H](CC(C)C)NC(=O)[C@H]1O[C@@H]1C(=O)O`, the max response in the assay on HaCat [1] is -18.1%. Moreover, in the assay on CAOV3, the Potency result was “inactive”.

With `CC[C@H](C)CCCCC(=O)N[C@@H](CCN)C(=O)N[C@H](C(=O)N[C@@H](CCN)C(=O)N[C@H]1CCNC(=O)[C@H]([C@@H](C)O)NC(=O)[C@H](CCN)NC(=O)[C@H](CCN)NC(=O)[C@H](CC(C)C)NC(=O)[C@@H](CC(C)C)NC(=O)[C@H](CCN)NC1=O)[C@@H](C)O` (X2-[Dab]T[Dab][Dab][Dab][dL]L[Dab][Dab]T; lactam 4-C), the max response with KB-3-1 is -11.4%.

As for `CCC(=O)OCC(=O)[C@@]1(OC(=O)CC)[C@@H](C)C[C@H]2[C@@H]3CCC4=CC(=O)C=C[C@]4(C)[C@@]3(Cl)[C@@H](O)C[C@@]21C`, the max response in the assay on KB-3-1 was -12.3%.

For `OC(CC1c2ccccc2-c2cncn21)C1CCCCC1` (configuration not stated), the max response with HaCat [1] was -2.64%; with NIH3T3 [2], -17.5%. For the same compound, the Potency result in the assay on C33A, with CAOV3, in the assay with CASKI, in the assay on Es-2, in the assay with HeLa and with Hek293T was “inactive” throughout. Further, the Potency entry with JEG-3, in the assay on OV90 and in the assay with PA-1 was “inactive” in each case.

On to `CCOC(=O)N1CCC(CN(Cc2ccc(Cl)cc2)Cc2ccc([N+](=O)[O-])s2)C1` (configuration not stated), for which the max response with HaCat [1] was -2.73%; with NIH3T3 [2], -3.24%. The Potency result in the assay with C33A, with CAOV3, with CASKI, in the assay with Es-2, with HeLa and with Hek293T was “inactive” in each case. The Potency result with JEG-3, in the assay with OV90 and in the assay with PA-1 was “inactive” throughout.

As to `O=C(N[C@@H]1CCCc2c1cnn2-c1ccc(F)cc1F)c1ccccn1`, the results for the max response with HaCat [1] and in the assay with NIH3T3 [2] were -21.6% and 3.41%, respectively. In addition, the Potency result in the assay on C33A, in the assay on CAOV3, with CASKI, in the assay on Es-2, with HeLa and with OV90 was “inactive” in each case. In addition, the Potency entry in the assay on PA-1 is “inactive”.

As for `COc1ccc(C#Cc2ccc(C(=O)N3CCC[C@@H](CO)C3)cc2)cc1`, the max response in the assay on HaCat [1] was 1.97%; in the assay with NIH3T3 [2], -25.7%. In addition, the Potency entry in the assay with C33A, with CAOV3, in the assay with CASKI, in the assay on Es-2, with HeLa and in the assay with Hek293T was “inactive” in each case. Besides, the Potency entry with JEG-3, in the assay with OV90 and with PA-1 was “inactive” each time.

For the compound `CC(=O)OC1CCC2(C)C(CCC3(C)C2CC=C2C4C(C)C(C)CCC4(C)CCC23C)C1(C)C(=O)O` (configuration not stated), the max response in the assay on HaCat [1] was 3.45%; in the assay with NIH3T3 [2], -0.103%. The Potency entry in the assay with C33A, in the assay on CAOV3, in the assay on CASKI, with Es-2, in the assay on HeLa and with Hek293T was “inactive” throughout. The Potency entry with OV90 and with PA-1 was “inactive” in each case.

For `Nc1ncnc2c1c(-c1ccc(Cl)cc1)nn2-c1cccc(-c2cnnn2Cc2cccc(-c3ccccc3)c2)c1`, the max response with HaCat [1] was -3.38%. The Potency result with C33A, in the assay on CAOV3, with CASKI, in the assay with HeLa, with Hek293T and in the assay with JEG-3 was “inactive” in each case. In the assay with OV90, the Potency entry was “inactive”.
